# Screens from PubChem BioAssay.
# CHRM1 PAM = potentiates human M1 receptor response to acetylcholine; CHO-K1 hM1, Fluo-8 calcium fluorescence, ACh EC20; 0% = ACh EC20, 100% = maximal ACh; activation, % at 3 µM; P11229; actives 0.088% (n = 360,000); in the data active = activation above about 19%, passing the limit was not always enough
# Target sequence (P11229 whole entry, looked up): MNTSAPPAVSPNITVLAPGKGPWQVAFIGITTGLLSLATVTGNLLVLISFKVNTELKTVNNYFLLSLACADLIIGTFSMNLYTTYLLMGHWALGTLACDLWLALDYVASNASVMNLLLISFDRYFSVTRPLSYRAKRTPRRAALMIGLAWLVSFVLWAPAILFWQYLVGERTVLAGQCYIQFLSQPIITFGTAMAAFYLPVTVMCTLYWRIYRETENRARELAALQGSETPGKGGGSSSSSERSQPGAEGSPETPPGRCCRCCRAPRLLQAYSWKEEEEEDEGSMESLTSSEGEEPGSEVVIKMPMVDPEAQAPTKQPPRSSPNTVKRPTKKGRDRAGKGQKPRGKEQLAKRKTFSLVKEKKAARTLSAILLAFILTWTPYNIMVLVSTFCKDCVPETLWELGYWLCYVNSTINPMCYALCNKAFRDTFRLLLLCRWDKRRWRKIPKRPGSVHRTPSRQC
# CHRM1 agonist = agonists of human M1 muscarinic receptor | P11229 | CHO-K1 hM1, Fluo-8 calcium fluorescence, agonist mode; 0% DMSO, 100% acetylcholine EC100 | activation, % at 3 µM | actives 0.33% (n = 360,000) | AID 588814;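 active = activation above the run's mean compound activation plus 3 SD, cut at about 16% in these data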;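 note: peak over basal fluorescence ratio within a 140 s kinetic read after compound addition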
# M1 antag = blocks human M1 muscarinic receptor. actives 1.3% (n = 360,000). CHO-K1 hM1, Fluo-8 calcium fluorescence, ACh EC80 antagonist. P11229. AID 588852. inhibition, % at 3 µM;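 active = percent inhibition above its own plate's cutoff, namely the mean of that plate's compound wells plus 3 SD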;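 note: peak over basal fluorescence ratio during 140 s after agonist addition; 0% = ACh EC80 plus DMSO and 100% = DMSO alone without agonist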
# M1 PAM parental = nonselective activator or artifact in parental CHO-K1 calcium assay. ATP EC20, Fluo-8 calcium fluorescence; 0% at ATP EC20, 100% at ATP max. AID 602247. activation, % at 3 µM. actives 0.02% (n = 360,000);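 active = activation above the run cutoff, the mean activation of all test compounds plus 3 SD, cut at about 40% in these data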;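 note: peak over basal fluorescence ratio in a 140 s read after ATP addition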
# CHO-K1 Ca antag = M1 antagonist counterscreen hit in parental CHO-K1 cells | ATP-induced calcium, Fluo-8 fluorescence | inhibition, % at 3 µM | actives 0.6% (n = 360,000) | AID 602250;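 active = inhibition above a per-plate cutoff, the plate's mean sample inhibition plus 3 SD, cut at about 24% in these data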;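 note: 0% = DMSO plus EC80 ATP and 100% = DMSO alone without ATP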
# M1 ag parental = nonselective activator or artifact in parental CHO-K1 cells | Fluo-8 calcium fluorescence; scaled to maximal ATP response, vehicle zero | activation, % at 3 µM | actives 0.48% (n = 360,000) | AID 602248; in the data active = activation above about 15%;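 note: untransfected CHO-K1 host cells lacking M1 receptor as counterscreen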
# Numbers without * were called inactive. Most compounds without a hit are left out; they make up all but 2.3% or so of the library.
SMILES,CHRM1 PAM,CHRM1 agonist,M1 antag,M1 PAM parental,CHO-K1 Ca antag,M1 ag parental
O=C(Cc1ccccc1)OCCN1CCCCC1,-20.3,-6.3,34.0*,-0.2,-2.4,0.1
O=C(Nc1cccc(C(F)(F)F)c1)OC1CN2CCC1CC2 (stereo unspecified),-32.1,-10.8,102.2*,-7.3,4.0,2.2
Clc1ccc(C(OCCN2CCCCC2)c2ccccc2)cc1 (stereo unspecified),-26.8,-6.3,96.0*,-7.6,0.1,1.0
O=C1NC(=S)NC(=O)C1Cc1ccccc1O,12.7,1.4,-15.6,20.9,-15.2,0.8
COC(=O)C1=C(c2ccc(F)cc2OCc2ccccc2)C[C@@H]2CC[C@H]1N2C(=O)N1CCC(C)CC1,-38.6,-14.3,78.0*,3.2,5.3,-1.1
Cc1nn(-c2ccccc2)c(Cl)c1C1C(C#N)=C(N)Oc2c1c(=O)oc1ccccc21 (stereo unspecified),-5.8,-2.9,3.5,-6.2,25.3*,0.0
CS(=O)(=O)c1ccc(C2=C(CNC(=O)c3ccc([N+](=O)[O-])cc3)[C@H]3CC[C@@H](C2)N3CCOc2ccccc2)cc1,-19.4,-11.5,22.9,-9.5,-0.9,-0.4
CC(=O)c1cccc(NC(=O)N2C[C@H]3C[C@@H](C2)c2cccc(=O)n2C3)c1,5.1,-2.6,-12.1,-17.6,29.1*,0.0
COC(=O)C1=C(c2cccc(OC)c2OC)C[C@@H]2CC[C@H]1N2C(=O)NCc1ccc(C(F)(F)F)cc1,-2.0,-10.0,2.3,-16.5,-5.9,-0.7
COc1cccc(OC)c1CN1CCCC(C(=O)c2cccc(Cl)c2)C1 (stereo unspecified),-20.8,-9.1,21.6,-19.4,6.7,0.5
COC(=O)C1=C(c2ccc(F)cc2F)C[C@@H]2CC[C@H]1N2C,-33.0,-9.5,84.4*,-2.6,-24.6,0.7
CC(=O)N1CCC(N2CCCC(C(=O)c3cccc(Cl)c3)C2)CC1 (stereo unspecified),-34.0,-14.2,47.7*,18.8,-5.5,-0.2
c1ccc(C(OCCN2CCN(c3ncccn3)CC2)c2ccccc2)cc1,-26.6,-5.8,48.3*,5.4,1.9,4.1
c1ccc(C(c2ccccc2)c2ccncc2)cc1,-27.7,-5.8,69.9*,19.5,-10.2,1.2
CCCC(=O)OCC[N+](C)(C)C,-18.9,43.1*,-11.8,12.7,-1.4,0.3
CC(C)Cc1nnc(NC(=O)CCC(=O)N2CCN(CCOC(c3ccccc3)c3ccccc3)CC2)s1,-4.3,-8.5,-4.9,19.4,-11.7,0.5
COC(=O)C1=C(c2ccc(Cl)c(C(F)(F)F)c2)C[C@@H]2CC[C@H]1N2C,-29.5,-8.2,32.1*,8.3,-3.4,0.0
CCOC(=O)c1ccc(NC(=O)N2C[C@@H]3C[C@@H](C2)c2cccc(=O)n2C3)cc1,-9.9,-13.5,18.8,-17.8,24.6*,0.3
O=C(COC(=O)Cc1ccccc1)NCCNC(=O)COC(=O)Cc1ccccc1,3.6,-1.8,-7.9,-4.3,-3.3,0.1
COC(=O)C1=C(c2ccc(C(C)=O)cc2)C[C@@H]2CC[C@H]1N2C(=O)N1CCCCC1,9.7,-7.6,-8.3,19.4,-8.6,0.7
CN(C)c1ccc(/C=C/[N+](=O)[O-])cc1,3.6,11.2,41.1*,-4.3,11.8,14.2
Fc1ccc(N2Cc3ccccc3-n3nncc3C2)cc1,6.2,-0.1,1.3,8.9,12.6,1.4
O=C(C[N+]12CCC(CC1)C(CO)C2)c1ccc(Br)cc1 (stereo unspecified),8.9,-11.3,-12.2,5.3,-10.2,0.7
